Experimental findings from PubChem BioAssay AID624300 (Southern Research Specialized Biocontainment Screening …, 2012) are described below.

Hit rate of the full screen: of about 2,400 compounds, about 360 (15%) were called active. Only a sample is shown. Results with a measured potency or affinity are listed apart. A number with no mark means an inactive call.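 How the source made its calls: active means viability falls under 70% at one or more tested concentrations, taken as toxicity; inactive means viability stays over 70% at every dose.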

The test is described as follows: HeLa cell cytotoxicity, dose response, cytotoxicity control for MgcRacGAP inhibitor project (AID 624300).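 Further: 100% = median of untreated control wells on the same plate.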 Conditions: CellTiter-Glo luminescence, 24 h; series mostly up to 100 µM; viability: at the top concentration.
Take `COc1cc(/C=N/NC(=O)c2ccoc2C)ccc1O`: the “viability” value was 84.7%.

As to `CCN(CC)c1ccc(/C=N\NC(N)=O)cc1`, the “viability” value was 90.5%.

As to `COc1cc(OC)c(Cl)cc1N`, the “viability” value is 103%.

Turning to `CCc1cc(/C(Cc2ccccn2)=N\O)c(O)cc1O`, the “viability” value was 89.5%.

As for `CCc1cc(/C(Cc2csc(C)n2)=N/O)c(O)cc1O`, the “viability” value was 95.9%.

Take `COc1ccc(C)cc1NCc1cccc(OC)c1OC`: the “viability” value was 99.1%.

Consider `Cn1cccc1/C=N/N1CCN(c2ccccn2)CC1`, for which the “viability” value is 99.6%.

Turning to `Cc1ccc(C(C)C)c(OCCCCN2CCNCC2)c1`, the “viability” value was 89.7%.

`Cc1ccc(C(C)(C)C)cc1S(=O)(=O)N1CCC(C(=O)N2CCN(c3ccc(O)cc3)CC2)CC1`: the “viability” value is 82.4%.

As for `Cc1ccc(/C(C#N)=C\c2ccc(N3CCOCC3)o2)cc1`, the “viability” value was 95.3%.

As for `N#C/C(=C/c1ccc(N2CCCCCC2)o1)c1ccc(Cl)cc1`, the “viability” value is 81.8%.

As for `Nc1sc(-c2ccccc2)c(Cc2ccccc2)c1C(=O)O`, the “viability” value was 87.5%.

Regarding `COc1ccc2c(c1)c(C(=O)N/N=C/c1ccc(O)c(O)c1)c(C)n2C`, the “viability” value was 94.3%.

`COc1cccc(OCC(O)CN2CCN(C)CC2)c1` (centres undefined): the “viability” value is 102%.

Consider `CCN1CCN(CC(O)COC(c2ccccc2)c2ccccc2C)CC1` (centres undefined), for which the “viability” value is 104%.

For `O=[N+]([O-])c1cccc(CN2CCN(Cc3ccco3)CC2)c1`, the “viability” value is 101%.

Turning to `O=[N+]([O-])c1ccc(Sc2cccc3cccnc23)c([N+](=O)[O-])c1`, the “viability” value is 101%.

As for `CCc1cc(-c2[nH]ncc2-c2nc3ccccc3n2C)c(O)cc1O`, the “viability” value is 91%.

Turning to `CCOc1cc(/C=N/Nc2nc(=O)[nH]nc2C)ccc1O`, the “viability” value was 91.2%.

For `COc1cc(/C=N/Nc2ccc(C(F)(F)F)cn2)ccc1O`, the “viability” value is 89.1%.

For the compound `COc1ccc(CN2CCN(C(=O)CC(C)C)CC2)cc1OC`, the “viability” value is 102%.

Turning to `Cc1nnc2ccc(Oc3ccc(-c4ccccc4)cc3)nn12`, the “viability” value was 95.5%.

In the case of `Nc1cc2c(cc1N)-c1ccccc1C2`, the “viability” value was 94.9%.

Turning to `CC(=O)c1ccc2c(c1)Nc1ccccc1S2`, the “viability” value is 94.2%.

Turning to `CCOC(=O)Nc1ccc2c(c1)Nc1ccccc1S2`, the “viability” value is 96.4%.

Turning to `O=C(Sc1n[nH]c(=O)[nH]c1=O)c1ccccc1`, the “viability” value was 101%.

Regarding `CCN(CC)c1ccc(/C=N/N2CCN(Cc3ccccc3)CC2)cc1`, the “viability” value was 90.3%.

As for `O=C(Nc1ccc(N2CCCCCC2)cc1)c1ccc[nH]1`, the “viability” value was 89.3%.

With `CC(C)(C)N1C(=O)c2ccc(C(=O)Nc3ccc(O)cc3)cc2C1=O`, the “viability” value is 99.5%.

Regarding `Oc1ccc(/C=C/c2ccc3ccccc3n2)cc1`, the “viability” value is 87.7%.

Take `O=C(O)c1ccc2nc(-c3ccco3)c(-c3ccco3)nc2c1`: the “viability” value is 95%.

With `COc1cc(/C=C2\SC(N3CCC(C)CC3)=NC2=O)ccc1O`, the “viability” value was 106%.

On to `COc1cc(C=C2NC(=O)NC2=O)ccc1O`, for which the “viability” value was 108%.

Turning to `CCOC(=O)C1CCCN(C2=NC(=O)/C(=C/c3ccc(O)c(OC)c3)S2)C1` (centres undefined), the “viability” value was 91.8%.

As to `CCOc1cc(/C=C2\SC(N)=NC2=O)ccc1O`, the “viability” value is 95.2%.

With `COc1cc(/C=C2\SC(=S)N(NC(=O)c3ccncc3)C2=O)ccc1O`, the “viability” value was 90.9%.

As to `COc1cc(/C=C2/SC(=S)N(c3c(C)n(C)n(-c4ccccc4)c3=O)C2=O)ccc1O`, the “viability” value was 90.8%.

With `COc1cc(/C=C2\SC(=Nc3c(C)n(C)n(-c4ccccc4)c3=O)NC2=O)ccc1O`, the “viability” value was 97.3%.

Regarding `O=C1/C(=C\c2ccc(O)c(O)c2)N=C2CCCCCN12`, the “viability” value is 98.1%.

On to `COc1cc(/C=N/NC(=O)c2cccc(N3CCCC3=O)c2)ccc1O`, for which the “viability” value is 97.9%.

As to `COc1ccc2cc(C(=O)Nc3ccc(O)cc3)sc(=O)c2c1OC`, the “viability” value is 99.2%.

In the case of `CC(C)(C)NC(=S)Nc1ccc(Nc2ccccc2)cc1`, the “viability” value was 100%.

For `Oc1ccc(Cl)cc1C=Nc1ccc2c3c(cccc13)CC2`, the “viability” value was 99.6%.

As for `CC(=O)N1CCN(c2ccc(NCc3ccc4c(c3)OCO4)cc2)CC1`, the “viability” value is 95.3%.

Take `O=C(Nc1ccc(O)cc1)c1ccc2c(c1)C(=O)N(Cc1ccccc1)C2=O`: the “viability” value is 98%.

Turning to `Nc1c(/C=C2/C=CC(=O)C(O)=C2)c(=O)nc2sc(CC(=O)N3CCOCC3)nn12`, the “viability” value was 97.2%.

On to `Cc1ccc(-c2csc3n[nH]c(=S)n23)cc1`, for which the “viability” value is 94%.

For the compound `COc1cc(/C=C/C(=O)OCC(=O)Nc2cc(S(=O)(=O)N3CCCCC3)ccc2C)ccc1O`, the “viability” value was 91.2%.

As to `COc1cc(/C=C2\SC(N)=NC2=O)cc(Cl)c1O`, the “viability” value is 89%.

For the compound `COc1cc(/C=C2\SC(c3ccc(C)cc3)=NC2=O)cc(OC)c1O`, the “viability” value was 89%.

`COc1cc(/C=c2\sc3n(c2=O)CCCN=3)ccc1O`: the “viability” value was 92.2%.

For `COc1cc(/C=C2\SC(=S)N(NC(=O)c3cccc(O)c3)C2=O)ccc1O`, the “viability” value was 106%.

With `COc1cc(/C=C2\SC(=S)N(NC(=O)c3ccc(O)cc3)C2=O)ccc1O`, the “viability” value was 95.7%.

Turning to `COc1cc(C=C2CN(C)C(=O)C2=O)ccc1O`, the “viability” value was 90.1%.

As for `CNc1nc2c3ccccc3n(C(C)=O)c2s1`, the “viability” value was 97.2%.

Turning to `COc1ccc(C2NC(=O)C(C#N)=C(S)N2c2ccccc2)cc1OC` (centres undefined), the “viability” value is 91.9%.

With `CCOCCCNc1nc(=S)[nH]c2cc(OC)c(OC)cc12`, the “viability” value is 94.4%.

Turning to `COc1ccc(CN(C)CCc2ccccn2)c(OC)c1OC`, the “viability” value was 105%.

For `CN(C)c1ncnc2c1NC1=C(S2)C(=NCCCC(=O)O)CC(C)(C)C1`, the “viability” value is 95.6%.
